# Key:
# Test in all cases: DAPPL (digital affinity profiling via proximity ligation, sequencing); 10 mM Tris-HCl pH 7.5, 50 mM NaCl, 1 mM DTT, 4% glycerol, room temperature, 30 min; GST-TFs on glutathione beads, 16-mer random dsDNA library, 0.1% formaldehyde crosslink after washing; high values mean tight binding
# Conditions in all cases: protein: recombinant; tags: N-terminal GST; dsDNA, one strand shown
# ELK1 = target: T1, ELK1 (Homo sapiens, UniProt P19419 1-428)
# T1 sequence: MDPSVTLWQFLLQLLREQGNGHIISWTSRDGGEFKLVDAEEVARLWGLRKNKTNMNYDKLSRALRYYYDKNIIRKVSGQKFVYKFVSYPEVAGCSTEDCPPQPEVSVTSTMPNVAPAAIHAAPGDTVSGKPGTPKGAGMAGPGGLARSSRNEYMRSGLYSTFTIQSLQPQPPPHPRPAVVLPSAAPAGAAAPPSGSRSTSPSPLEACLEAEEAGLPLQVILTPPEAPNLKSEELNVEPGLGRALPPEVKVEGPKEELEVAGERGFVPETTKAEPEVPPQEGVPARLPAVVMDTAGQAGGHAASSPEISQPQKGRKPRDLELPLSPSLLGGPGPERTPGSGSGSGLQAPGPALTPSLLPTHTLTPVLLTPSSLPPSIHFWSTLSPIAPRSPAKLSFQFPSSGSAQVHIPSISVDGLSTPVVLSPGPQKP
# How it was run: (§1)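 GST fusions of human transcription factors were expressed in yeast and captured with glutathione beads. Once given DNA barcodes and pooled alongside a tag-only sample, they were incubated for 30 min at room temperature with 200 nmole of a random double-stranded 16-mer DNA library in Tris/NaCl/DTT/glycerol buffer, then washed, crosslinked (0.1% formaldehyde), proximity-ligated, PCR-amplified and sequenced on an Illumina NextSeq500. The binding signal of each hexamer is its read frequency for a factor divided by its frequency for the tag-only sample.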
# GABPA = target: T2, GABPA (Homo sapiens, UniProt Q06546 1-454)
# T2 sequence: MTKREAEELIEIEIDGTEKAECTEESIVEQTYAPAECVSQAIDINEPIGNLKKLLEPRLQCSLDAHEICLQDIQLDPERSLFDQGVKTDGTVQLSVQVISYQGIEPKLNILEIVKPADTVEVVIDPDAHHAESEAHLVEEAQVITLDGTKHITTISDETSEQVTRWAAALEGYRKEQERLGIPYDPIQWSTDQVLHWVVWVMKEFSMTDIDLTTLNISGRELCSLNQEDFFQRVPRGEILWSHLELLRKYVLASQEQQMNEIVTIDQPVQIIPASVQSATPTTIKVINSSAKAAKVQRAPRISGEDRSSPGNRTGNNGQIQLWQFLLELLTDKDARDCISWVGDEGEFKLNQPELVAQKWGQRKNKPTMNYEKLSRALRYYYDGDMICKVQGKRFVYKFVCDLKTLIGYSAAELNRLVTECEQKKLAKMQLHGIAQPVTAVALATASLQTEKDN
# How it was run: as §1
# ERG = target: T3, ERG (Homo sapiens, UniProt P11308 1-479)
# T3 sequence: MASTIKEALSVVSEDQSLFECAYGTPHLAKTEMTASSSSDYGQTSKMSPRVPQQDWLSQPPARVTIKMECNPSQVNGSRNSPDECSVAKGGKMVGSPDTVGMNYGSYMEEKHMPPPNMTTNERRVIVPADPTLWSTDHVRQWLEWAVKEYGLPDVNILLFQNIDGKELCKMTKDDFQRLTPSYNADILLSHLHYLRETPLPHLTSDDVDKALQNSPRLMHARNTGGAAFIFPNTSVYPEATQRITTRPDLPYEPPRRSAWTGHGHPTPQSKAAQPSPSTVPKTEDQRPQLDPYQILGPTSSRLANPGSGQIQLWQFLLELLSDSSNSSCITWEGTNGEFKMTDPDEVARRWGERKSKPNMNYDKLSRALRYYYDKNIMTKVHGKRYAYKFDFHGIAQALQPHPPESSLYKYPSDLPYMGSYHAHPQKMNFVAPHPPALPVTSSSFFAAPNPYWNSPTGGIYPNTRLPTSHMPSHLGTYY
# How it was run: as §1
# ELF1 = ELF1 (Homo sapiens, UniProt P32519 1-619)
# Sequence of ELF1 (P32519 whole entry): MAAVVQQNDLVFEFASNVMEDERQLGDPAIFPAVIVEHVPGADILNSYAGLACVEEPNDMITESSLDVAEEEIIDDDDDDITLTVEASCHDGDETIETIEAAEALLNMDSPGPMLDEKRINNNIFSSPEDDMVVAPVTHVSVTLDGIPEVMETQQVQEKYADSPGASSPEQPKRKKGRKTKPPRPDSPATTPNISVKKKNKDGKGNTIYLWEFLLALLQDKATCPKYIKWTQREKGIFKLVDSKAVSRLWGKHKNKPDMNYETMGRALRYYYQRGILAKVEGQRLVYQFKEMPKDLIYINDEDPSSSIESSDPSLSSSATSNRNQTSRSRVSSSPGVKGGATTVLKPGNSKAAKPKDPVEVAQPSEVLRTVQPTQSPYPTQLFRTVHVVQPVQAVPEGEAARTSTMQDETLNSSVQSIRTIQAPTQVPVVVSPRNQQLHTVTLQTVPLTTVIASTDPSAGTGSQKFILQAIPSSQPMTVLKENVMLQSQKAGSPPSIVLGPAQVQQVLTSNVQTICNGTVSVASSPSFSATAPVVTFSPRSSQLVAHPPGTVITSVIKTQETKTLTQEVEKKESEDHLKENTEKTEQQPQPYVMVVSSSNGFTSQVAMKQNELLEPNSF
# How it was run: as §1
# EHF = target: T4, EHF (Homo sapiens, UniProt Q9NZC4 1-300)
# T4 sequence: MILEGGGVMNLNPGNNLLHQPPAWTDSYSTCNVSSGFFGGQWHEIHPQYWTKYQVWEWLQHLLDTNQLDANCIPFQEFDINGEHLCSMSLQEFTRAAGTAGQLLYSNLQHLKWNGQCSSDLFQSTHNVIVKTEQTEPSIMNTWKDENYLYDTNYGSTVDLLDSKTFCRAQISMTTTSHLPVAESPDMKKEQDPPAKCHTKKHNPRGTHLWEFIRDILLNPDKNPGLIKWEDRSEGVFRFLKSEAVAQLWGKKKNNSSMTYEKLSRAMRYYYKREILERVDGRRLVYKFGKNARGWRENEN
# How it was run: as §1
# SPIB = SPIB (Homo sapiens, UniProt Q01892 1-262)
# Sequence of SPIB (Q01892 whole entry): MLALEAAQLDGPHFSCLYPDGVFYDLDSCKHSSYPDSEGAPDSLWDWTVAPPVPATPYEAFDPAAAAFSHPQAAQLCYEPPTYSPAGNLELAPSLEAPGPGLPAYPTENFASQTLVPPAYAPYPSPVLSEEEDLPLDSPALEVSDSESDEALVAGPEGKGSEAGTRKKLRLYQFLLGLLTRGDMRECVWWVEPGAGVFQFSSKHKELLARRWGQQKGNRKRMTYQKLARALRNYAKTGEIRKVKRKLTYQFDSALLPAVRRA
# How it was run: as §1
# ELK3 = target: T5, ELK3 (Homo sapiens, UniProt P41970 1-407)
# T5 sequence: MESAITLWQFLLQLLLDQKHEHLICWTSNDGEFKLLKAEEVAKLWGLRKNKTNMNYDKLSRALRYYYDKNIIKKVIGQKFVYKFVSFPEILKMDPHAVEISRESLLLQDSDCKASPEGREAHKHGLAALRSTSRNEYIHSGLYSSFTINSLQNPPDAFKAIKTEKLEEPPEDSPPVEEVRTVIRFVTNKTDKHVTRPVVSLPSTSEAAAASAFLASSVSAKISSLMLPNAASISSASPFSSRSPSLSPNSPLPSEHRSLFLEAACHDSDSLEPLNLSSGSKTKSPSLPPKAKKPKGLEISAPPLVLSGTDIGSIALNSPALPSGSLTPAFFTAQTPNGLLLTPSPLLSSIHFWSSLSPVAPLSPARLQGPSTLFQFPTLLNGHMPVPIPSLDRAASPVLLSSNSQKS
# How it was run: as §1
# FEV = target: T6, FEV (Homo sapiens, UniProt Q99581 1-238)
# T6 sequence: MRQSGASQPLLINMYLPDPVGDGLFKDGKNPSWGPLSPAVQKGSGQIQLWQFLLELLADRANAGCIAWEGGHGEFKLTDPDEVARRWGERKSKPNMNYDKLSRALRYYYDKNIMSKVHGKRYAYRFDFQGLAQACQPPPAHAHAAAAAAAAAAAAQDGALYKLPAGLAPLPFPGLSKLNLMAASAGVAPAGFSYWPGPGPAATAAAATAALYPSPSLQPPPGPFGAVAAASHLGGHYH
# How it was run: as §1
# ETV5 = ETV5 (Homo sapiens, UniProt P41161 1-510)
# Sequence of ETV5 (P41161 whole entry): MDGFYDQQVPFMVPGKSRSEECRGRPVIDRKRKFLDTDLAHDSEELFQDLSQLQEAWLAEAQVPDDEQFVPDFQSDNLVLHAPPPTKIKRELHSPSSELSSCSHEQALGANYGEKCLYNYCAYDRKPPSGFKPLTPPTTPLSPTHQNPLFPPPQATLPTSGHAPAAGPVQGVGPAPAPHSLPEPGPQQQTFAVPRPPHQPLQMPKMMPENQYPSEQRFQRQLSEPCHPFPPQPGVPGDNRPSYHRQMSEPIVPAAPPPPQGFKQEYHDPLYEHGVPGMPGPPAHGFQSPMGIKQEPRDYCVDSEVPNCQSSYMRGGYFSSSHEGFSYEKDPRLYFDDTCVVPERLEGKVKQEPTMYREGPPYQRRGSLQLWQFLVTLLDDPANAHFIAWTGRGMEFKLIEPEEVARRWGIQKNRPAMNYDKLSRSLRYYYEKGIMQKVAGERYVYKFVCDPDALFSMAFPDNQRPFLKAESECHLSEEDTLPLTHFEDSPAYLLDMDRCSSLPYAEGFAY
# How it was run: as §1
# ELF4 = ELF4 (Homo sapiens, UniProt Q99607 1-663)
# Sequence of ELF4 (Q99607 whole entry): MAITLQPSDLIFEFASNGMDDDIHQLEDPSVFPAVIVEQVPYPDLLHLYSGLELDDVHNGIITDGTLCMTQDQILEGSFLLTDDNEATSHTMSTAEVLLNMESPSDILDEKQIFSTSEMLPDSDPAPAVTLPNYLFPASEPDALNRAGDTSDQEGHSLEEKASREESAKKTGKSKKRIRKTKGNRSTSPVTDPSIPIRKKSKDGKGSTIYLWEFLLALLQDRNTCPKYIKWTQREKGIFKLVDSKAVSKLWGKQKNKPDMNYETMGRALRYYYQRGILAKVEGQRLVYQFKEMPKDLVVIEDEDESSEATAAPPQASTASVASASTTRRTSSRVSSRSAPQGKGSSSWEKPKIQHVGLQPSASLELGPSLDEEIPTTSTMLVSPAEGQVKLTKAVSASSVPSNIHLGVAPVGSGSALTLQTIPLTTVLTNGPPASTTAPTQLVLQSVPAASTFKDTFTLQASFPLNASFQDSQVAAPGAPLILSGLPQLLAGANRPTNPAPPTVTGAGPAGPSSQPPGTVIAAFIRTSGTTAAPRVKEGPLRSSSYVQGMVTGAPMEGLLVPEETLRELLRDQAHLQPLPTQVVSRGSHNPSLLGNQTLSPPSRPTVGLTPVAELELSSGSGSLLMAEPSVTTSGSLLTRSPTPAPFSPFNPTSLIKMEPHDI
# How it was run: as §1
# ELK4 = target: T7, ELK4 (Homo sapiens, UniProt P28324-2 1-405)
# T7 sequence: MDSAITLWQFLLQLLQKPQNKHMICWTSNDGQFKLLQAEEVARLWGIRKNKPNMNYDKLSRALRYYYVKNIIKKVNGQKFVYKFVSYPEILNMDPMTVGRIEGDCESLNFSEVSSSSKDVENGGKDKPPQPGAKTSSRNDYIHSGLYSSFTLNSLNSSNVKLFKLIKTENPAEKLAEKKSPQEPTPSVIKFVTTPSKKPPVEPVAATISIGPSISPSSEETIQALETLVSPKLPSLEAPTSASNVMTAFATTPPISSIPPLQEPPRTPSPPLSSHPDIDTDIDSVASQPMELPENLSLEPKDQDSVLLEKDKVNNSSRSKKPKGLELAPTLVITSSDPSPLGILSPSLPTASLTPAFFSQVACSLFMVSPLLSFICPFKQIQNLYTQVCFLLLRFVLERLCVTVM
# How it was run: as §1
# ELF3 = target: T8, ELF3 (Homo sapiens, UniProt P78545 1-371)
# T8 sequence: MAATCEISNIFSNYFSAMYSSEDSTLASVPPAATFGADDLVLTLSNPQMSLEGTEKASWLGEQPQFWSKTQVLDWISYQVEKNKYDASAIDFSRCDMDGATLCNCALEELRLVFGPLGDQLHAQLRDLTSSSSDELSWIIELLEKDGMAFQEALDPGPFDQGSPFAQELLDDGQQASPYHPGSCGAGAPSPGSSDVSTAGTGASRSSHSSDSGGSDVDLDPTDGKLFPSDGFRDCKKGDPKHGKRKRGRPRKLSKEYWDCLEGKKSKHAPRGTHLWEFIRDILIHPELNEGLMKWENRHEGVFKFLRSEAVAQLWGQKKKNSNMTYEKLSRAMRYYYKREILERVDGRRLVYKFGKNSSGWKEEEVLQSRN
# How it was run: as §1
# ETV1 = ETV1 (Homo sapiens, UniProt P50549 1-477)
# Sequence of ETV1 (P50549 whole entry): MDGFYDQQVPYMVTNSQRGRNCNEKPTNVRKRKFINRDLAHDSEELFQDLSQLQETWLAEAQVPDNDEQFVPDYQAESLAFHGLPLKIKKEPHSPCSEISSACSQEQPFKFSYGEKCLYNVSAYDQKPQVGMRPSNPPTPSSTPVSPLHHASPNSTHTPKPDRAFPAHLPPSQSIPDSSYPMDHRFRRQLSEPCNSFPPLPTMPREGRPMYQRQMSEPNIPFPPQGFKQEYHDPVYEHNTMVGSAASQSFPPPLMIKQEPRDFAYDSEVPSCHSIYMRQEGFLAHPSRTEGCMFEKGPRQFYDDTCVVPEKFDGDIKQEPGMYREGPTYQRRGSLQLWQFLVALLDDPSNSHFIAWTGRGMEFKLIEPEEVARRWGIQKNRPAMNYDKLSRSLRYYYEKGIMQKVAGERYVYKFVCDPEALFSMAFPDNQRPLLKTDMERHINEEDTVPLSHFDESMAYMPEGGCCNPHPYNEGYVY
# How it was run: as §1
# ERF = target: T9, ERF (Homo sapiens, UniProt P50548 1-548)
# T9 sequence: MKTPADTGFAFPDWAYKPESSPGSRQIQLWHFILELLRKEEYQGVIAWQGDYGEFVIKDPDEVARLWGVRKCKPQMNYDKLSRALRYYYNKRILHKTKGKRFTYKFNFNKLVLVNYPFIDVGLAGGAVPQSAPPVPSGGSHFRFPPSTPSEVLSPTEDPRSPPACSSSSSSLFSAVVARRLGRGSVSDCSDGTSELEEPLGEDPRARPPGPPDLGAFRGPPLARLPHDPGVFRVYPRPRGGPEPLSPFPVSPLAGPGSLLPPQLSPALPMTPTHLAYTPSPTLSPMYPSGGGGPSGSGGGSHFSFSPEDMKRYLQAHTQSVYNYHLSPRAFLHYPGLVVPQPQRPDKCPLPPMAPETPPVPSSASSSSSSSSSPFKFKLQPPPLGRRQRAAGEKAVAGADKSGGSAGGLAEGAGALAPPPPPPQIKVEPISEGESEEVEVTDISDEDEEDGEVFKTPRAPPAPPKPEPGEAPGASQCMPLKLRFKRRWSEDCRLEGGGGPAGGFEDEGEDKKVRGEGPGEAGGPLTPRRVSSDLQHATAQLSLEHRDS
# How it was run: as §1
# ETV3L = target: T10, ETV3L (Homo sapiens, UniProt Q6ZN32 1-361)
# T10 sequence: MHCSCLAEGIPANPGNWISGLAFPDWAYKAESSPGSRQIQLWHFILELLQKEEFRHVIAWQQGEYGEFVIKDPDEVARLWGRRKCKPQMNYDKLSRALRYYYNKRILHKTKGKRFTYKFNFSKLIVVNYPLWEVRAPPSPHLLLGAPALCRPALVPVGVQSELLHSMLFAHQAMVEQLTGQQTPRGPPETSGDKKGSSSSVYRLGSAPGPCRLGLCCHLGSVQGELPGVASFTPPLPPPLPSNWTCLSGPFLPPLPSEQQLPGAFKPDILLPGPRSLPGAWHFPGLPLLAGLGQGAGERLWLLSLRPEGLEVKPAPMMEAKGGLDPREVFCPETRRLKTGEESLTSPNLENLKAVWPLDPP
# How it was run: as §1
# ETS2 = target: T11, ETS2 (Homo sapiens, UniProt P15036 1-469)
# T11 sequence: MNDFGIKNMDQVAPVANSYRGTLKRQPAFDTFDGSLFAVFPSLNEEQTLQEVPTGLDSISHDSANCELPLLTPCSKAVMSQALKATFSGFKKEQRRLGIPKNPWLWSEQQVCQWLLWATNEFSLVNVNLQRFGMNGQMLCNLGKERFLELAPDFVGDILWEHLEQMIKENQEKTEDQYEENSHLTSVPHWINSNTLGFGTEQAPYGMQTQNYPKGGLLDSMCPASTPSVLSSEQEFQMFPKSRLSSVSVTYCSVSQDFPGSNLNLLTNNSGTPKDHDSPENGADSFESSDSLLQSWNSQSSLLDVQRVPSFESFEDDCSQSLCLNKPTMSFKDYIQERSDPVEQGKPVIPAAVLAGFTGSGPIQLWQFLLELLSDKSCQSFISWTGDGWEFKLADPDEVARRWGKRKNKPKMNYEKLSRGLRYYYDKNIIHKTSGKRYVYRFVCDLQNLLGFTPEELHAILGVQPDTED
# How it was run: as §1
# ETV7 = target: T12, ETV7 (Homo sapiens, UniProt Q9Y603 1-341)
# T12 sequence: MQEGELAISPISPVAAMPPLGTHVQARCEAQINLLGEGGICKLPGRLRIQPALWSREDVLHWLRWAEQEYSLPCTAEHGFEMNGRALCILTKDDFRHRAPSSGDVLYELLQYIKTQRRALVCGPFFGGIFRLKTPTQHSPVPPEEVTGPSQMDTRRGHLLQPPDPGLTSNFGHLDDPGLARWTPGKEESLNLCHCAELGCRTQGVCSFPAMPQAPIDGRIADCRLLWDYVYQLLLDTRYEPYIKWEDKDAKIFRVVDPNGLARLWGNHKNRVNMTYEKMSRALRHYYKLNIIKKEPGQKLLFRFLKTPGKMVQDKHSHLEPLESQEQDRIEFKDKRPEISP
# How it was run: as §1
# ETV3 = target: T13, ETV3 (Homo sapiens, UniProt P41162-2 1-143)
# T13 sequence: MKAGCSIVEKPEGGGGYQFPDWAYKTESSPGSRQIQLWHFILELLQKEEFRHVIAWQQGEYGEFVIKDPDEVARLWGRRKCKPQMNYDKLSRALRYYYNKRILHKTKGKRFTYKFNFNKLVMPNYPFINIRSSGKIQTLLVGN
# How it was run: as §1
# ETV6 = ETV6 (Homo sapiens, UniProt P41212 1-452)
# Sequence of ETV6 (P41212 whole entry): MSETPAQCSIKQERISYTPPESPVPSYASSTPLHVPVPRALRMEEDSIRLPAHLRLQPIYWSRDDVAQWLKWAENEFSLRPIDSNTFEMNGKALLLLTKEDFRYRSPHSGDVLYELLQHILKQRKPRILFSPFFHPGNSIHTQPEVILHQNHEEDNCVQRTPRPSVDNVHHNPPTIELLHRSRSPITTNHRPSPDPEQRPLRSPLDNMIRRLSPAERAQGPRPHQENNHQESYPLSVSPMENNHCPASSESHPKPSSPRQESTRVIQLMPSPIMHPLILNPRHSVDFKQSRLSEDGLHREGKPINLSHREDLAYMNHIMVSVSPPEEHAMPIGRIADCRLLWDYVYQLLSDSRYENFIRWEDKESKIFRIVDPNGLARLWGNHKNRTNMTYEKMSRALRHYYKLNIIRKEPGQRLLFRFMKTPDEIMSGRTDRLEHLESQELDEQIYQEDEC
# How it was run: as §1
sequence,measurement,setting,value
GCGTCT,binding signal,ELK1,"1.05 fold enrichment (6-mer frequency, TF over GST control)"
same,binding signal,GABPA,"1.02 fold enrichment (6-mer frequency, TF over GST control)"
same,binding signal,ERG,"1.08 fold enrichment (6-mer frequency, TF over GST control)"
same,binding signal,ELF1,"1.08 fold enrichment (6-mer frequency, TF over GST control)"
same,binding signal,EHF,"1.08 fold enrichment (6-mer frequency, TF over GST control)"
same,binding signal,SPIB,"1.19 fold enrichment (6-mer frequency, TF over GST control)"
same,binding signal,ELK3,"1.13 fold enrichment (6-mer frequency, TF over GST control)"
same,binding signal,FEV,"1.08 fold enrichment (6-mer frequency, TF over GST control)"
same,binding signal,ETV5,"1.04 fold enrichment (6-mer frequency, TF over GST control)"
same,binding signal,ELF4,"1.04 fold enrichment (6-mer frequency, TF over GST control)"
same,binding signal,ELK4,"1.11 fold enrichment (6-mer frequency, TF over GST control)"
same,binding signal,ELF3,"1.34 fold enrichment (6-mer frequency, TF over GST control)"
same,binding signal,ETV1,"1.18 fold enrichment (6-mer frequency, TF over GST control)"
same,binding signal,ERF,"1.12 fold enrichment (6-mer frequency, TF over GST control)"
same,binding signal,ETV3L,"1.1 fold enrichment (6-mer frequency, TF over GST control)"
same,binding signal,ETS2,"1.04 fold enrichment (6-mer frequency, TF over GST control)"
same,binding signal,ETV7,"1.1 fold enrichment (6-mer frequency, TF over GST control)"
same,binding signal,ETV3,"1.11 fold enrichment (6-mer frequency, TF over GST control)"
same,binding signal,ETV6,"1.04 fold enrichment (6-mer frequency, TF over GST control)"
